Paper PMC10668032, “Altered binding affinity of SIX1-Q177R correlates with enhanced WNT5A and WNT pathway effector expression in Wilms tumor”
Whole data set: some 33,000 sequences, median “e-score” near -0.05, cut for the highest 2% near 0.38. Shown is part of a subset that was picked to be rich in the highest values.

What follows are sequences tested against T1, SIX1-Q177R homeodomain (human, UniProt Q15475 108-198, Q177R) (assay: universal protein binding microarray; Universal all-10-mer PBM (8x60K, AMADID 030236), 300 nM GST-tagged protein, Alexa Fluor 488 anti-GST; buffer, salt, pH and temperature not stated (as in Berger); high values mean tight binding). Settings: protein: ivt; tags: N-terminal GST; dsDNA, one strand shown.
T1 sequence: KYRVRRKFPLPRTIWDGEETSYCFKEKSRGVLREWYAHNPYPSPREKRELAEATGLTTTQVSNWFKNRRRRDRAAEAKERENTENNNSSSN
How it was run: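 After in vitro transcription/translation, GST-tagged homeodomains were quantified against a recombinant GST standard curve by anti-GST western blot. They were then placed in duplicate at 300 nM final concentration on universal 'all 10-mer' protein binding microarrays of 8×60K format.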

| Sequence | binding signal |
| --- | --- |
| ACCCGGAT | 0.301 ± 0.0466 E-score |
| ACACCCCT | 0.4748 ± 0.00334 E-score |
| ATGACACG | 0.4485 ± 0.00163 E-score |
| CGCATTGC | 0.166 ± 0.0234 E-score |
| CGGTGCTA | 0.2 ± 0.00414 E-score |
| ACCCGCTC | 0.227 ± 0.00437 E-score |
| AACACTGG | 0.37323 ± 0.000191 E-score |
| TCACACCA | 0.434 ± 0.00571 E-score |
| AGTGTCGC | 0.4145 ± 0.00339 E-score |
| CCACCCGA | 0.206 ± 0.00492 E-score |
| GGGGGTAC | 0.331 ± 0.0182 E-score |
| TACACACA | 0.259 ± 0.0395 E-score |
| ACCCTGCT | 0.19 ± 0.00245 E-score |
| CGCGCTAC | 0.15 ± 0.0294 E-score |
| CACGAACA | 0.25 ± 0.0125 E-score |
| ACGCGGGC | 0.164 ± 0.0117 E-score |
| GCTAACAC | 0.417 ± 0.0145 E-score |
| ACGAGGGG | 0.208 ± 0.0082 E-score |
| TGACCCCA | 0.279 ± 0.0177 E-score |
| TCCTTACA | 0.222 ± 0.0176 E-score |
| CACACGAA | 0.217 ± 0.0302 E-score |
| CACACTAA | 0.204 ± 0.0117 E-score |

| Sequence | binding signal |
| --- | --- |
| ACACGATC | 0.385 ± 0.00771 E-score |
| GGGATCAC | 0.2771 ± 0.000933 E-score |
| GTATTCTA | 0.1741 ± 0.00132 E-score |
| GTGTCGGA | 0.454 ± 0.0132 E-score |
| CCCGCCCG | 0.233 ± 0.0272 E-score |
| CCAGTAAC | 0.161 ± 0.0301 E-score |
| CACCCAAA | 0.255 ± 0.0189 E-score |
| ACACTTCA | 0.313 ± 0.047 E-score |
| AAACCCCC | 0.24 ± 0.0528 E-score |
| ACCCGCGT | 0.229 ± 0.0104 E-score |
| AAGGGGTC | 0.17 ± 0.00583 E-score |
| CACGGGTA | 0.291 ± 0.0126 E-score |
| AAATACAC | 0.403 ± 0.0413 E-score |
| GGGTGACA | 0.302 ± 0.0147 E-score |
| GCACCCCA | 0.257 ± 0.053 E-score |
| CGCACCAG | 0.17 ± 0.0676 E-score |
| TCGGGTCA | 0.197 ± 0.0386 E-score |
| ACCACACG | 0.297 ± 0.00738 E-score |
| AAAAACAC | 0.368 ± 0.0203 E-score |
| ACACTCGA | 0.358 ± 0.0137 E-score |
| ACGCCACC | 0.194 ± 0.00825 E-score |
| ACGTGTCC | 0.347 ± 0.017 E-score |

| Sequence | binding signal |
| --- | --- |
| CACTAAAG | 0.185 ± 0.042 E-score |
| ACACGAAA | 0.302 ± 0.0196 E-score |
| AAGTGTCG | 0.384 ± 0.00583 E-score |
| ATTCCGTG | 0.2 ± 0.0598 E-score |
| GTGTTCTA | 0.392 ± 0.00814 E-score |
| CCTACACG | 0.398 ± 0.0115 E-score |
| CACTAGTC | 0.208 ± 0.0318 E-score |
| AACACCGG | 0.4831 ± 0.000693 E-score |
| ATAAGGTG | 0.217 ± 0.0216 E-score |
| CCAAGCGG | 0.162 ± 0.00467 E-score |
| CGGCTACG | 0.164 ± 0.00561 E-score |
| ACCCTAGG | 0.1523 ± 0.00136 E-score |
| GCTCACAC | 0.276 ± 0.0114 E-score |
| ACGGTGCA | 0.2931 ± 0.00041 E-score |
| TGGTGTAA | 0.486 ± 0.00978 E-score |
| GGCACCCC | 0.158 ± 0.0472 E-score |
| CCCCTGAC | 0.271 ± 0.0456 E-score |
| GGGGTACC | 0.247 ± 0.0225 E-score |
| CCAAGCCC | 0.155 ± 0.0141 E-score |
| AATACACC | 0.46 ± 0.00939 E-score |
| CAAGCGTG | 0.165 ± 0.0253 E-score |
| ACCCGGTA | 0.236 ± 0.00419 E-score |

| Sequence | binding signal |
| --- | --- |
| AAAGGGGG | 0.233 ± 0.0235 E-score |
| ACTACACG | 0.4206 ± 0.00315 E-score |
| TGATAACA | 0.153 ± 0.0108 E-score |
| CACTGGCA | 0.28 ± 0.0195 E-score |
| CACCCTTA | 0.263 ± 0.0167 E-score |
| CGGTGTAC | 0.4872 ± 0.00266 E-score |
| ATGATCCC | 0.251 ± 0.0242 E-score |
| AAACCACA | 0.2156 ± 0.00176 E-score |
| TGCCGACA | 0.177 ± 0.00329 E-score |
| CAGTGTGA | 0.306 ± 0.0246 E-score |
| TCGTTACA | 0.278 ± 0.00887 E-score |
| GGTTTACA | 0.16 ± 0.0137 E-score |
| TGGACACA | 0.252 ± 0.0644 E-score |
| GATCCCCA | 0.267 ± 0.0387 E-score |
| CACTCTGG | 0.187 ± 0.00384 E-score |
| ATACCTAC | 0.224 ± 0.0121 E-score |
| GCAATACC | 0.166 ± 0.00689 E-score |
| AGTCGCGA | 0.189 ± 0.03 E-score |
| GATACCCA | 0.3616 ± 0.000587 E-score |
| CGAGTGGA | 0.166 ± 0.0322 E-score |
| GCGCACCC | 0.236 ± 0.0394 E-score |
| AACTCACA | 0.174 ± 0.0813 E-score |
